# The supplement of paper PMC8728848
# The full list was thinned out, with the strongest signals kept by preference.
# What was measured:
# Assay in all cases: glycan array binding signal (z-score within array); higher = stronger binding
# Conditions in all cases: glycan notation: IUPAC condensed, linker removed
# Fuc(a1-2)Gal(b1-3)GlcNAc = molecular target: Fuc(a1-2)Gal(b1-3)GlcNAc
# Summary of the method: (§1)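 The Consortium for Functional Glycomics database supplied 3228 glycan arrays, of which those lacking an available protein sequence were dropped. The binding signal, a within-array Z-score, was averaged across arrays of the same protein sequence and across linkers. Negative scores can be read as non-binding.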
# [1] = molecular target: Fuc(a1-2)Gal(b1-3)GlcNAc6S
# Summary of the method: as §1
# [2] = molecular target: Fuc(a1-2)Gal(b1-3)[Fuc(a1-4)]GlcNAc
# Summary of the method: as §1
# [3] = molecular target: Fuc(a1-2)Gal6S(b1-3)GlcNAc
# Summary of the method: as §1
# [4] = molecular target: Fuc(a1-2)Gal6S(b1-3)GlcNAc6S
# Summary of the method: as §1
# [5] = molecular target: Fuc(a1-2)[GalNAc(a1-3)]Gal(b1-3)GlcNAc(b1-3)GalNAc
# Summary of the method: as §1
# [6] = molecular target: Fuc(a1-3)[Gal(b1-4)]GlcNAc6S
# Summary of the method: as §1
# [7] = molecular target: Fuc(a1-3)[Gal3S(b1-4)]Glc
# Summary of the method: as §1
# [8] = molecular target: Fuc(a1-3)[Gal3S(b1-4)]GlcNAc
# Summary of the method: as §1
# Gal(a1-3)Gal = molecular target: Gal(a1-3)Gal
# Summary of the method: as §1
# [9] = molecular target: Gal(a1-3)Gal(b1-3)GlcNAc(b1-2)Man
# Summary of the method: as §1
# Gal(b1-2)Gal = molecular target: Gal(b1-2)Gal
# Summary of the method: as §1
# [10] = molecular target: Gal(b1-3)GlcNAc(a1-3)Gal(b1-4)GlcNAc
# Summary of the method: as §1
# [11] = molecular target: Gal(b1-3)GlcNAc(b1-2)[Gal(b1-3)GlcNAc(b1-6)]Man(a1-6)[Gal(b1-3)GlcNAc(b1-2)Man(a1-3)]Man(b1-4)GlcNAc(b1-4)GlcNAc
# Summary of the method: as §1
# [12] = molecular target: Gal(b1-3)GlcNAc(b1-3)Gal(b1-4)Glc
# Summary of the method: as §1
# [13] = molecular target: Gal(b1-3)GlcNAc(b1-3)Gal(b1-4)GlcNAc(b1-2)[Gal(b1-3)GlcNAc(b1-3)Gal(b1-4)GlcNAc(b1-6)]Man(a1-6)[Gal(b1-3)GlcNAc(b1-3)Gal(b1-4)GlcNAc(b1-2)Man(a1-3)]Man(b1-4)GlcNAc(b1-4)[Fuc(a1-6)]GlcNAc
# Summary of the method: as §1
# [14] = molecular target: Gal(b1-4)GlcNAc(b1-2)Man(a1-3)[Gal(b1-4)GlcNAc(b1-2)Man(a1-6)][GlcNAc(b1-4)]Man(b1-4)GlcNAc(b1-4)[Fuc(a1-6)]GlcNAc
# Summary of the method: as §1
# [15] = molecular target: Gal(b1-4)GlcNAc(b1-3)Gal(b1-4)GlcNAc(b1-3)Gal(b1-4)GlcNAc
# Summary of the method: as §1
# [16] = molecular target: Gal(b1-4)GlcNAc(b1-3)Gal(b1-4)GlcNAc(b1-3)Gal(b1-4)GlcNAc(b1-3)Gal(b1-4)GlcNAc(b1-3)Gal(b1-4)GlcNAc(b1-2)Man(a1-3)[Gal(b1-4)GlcNAc(b1-3)Gal(b1-4)GlcNAc(b1-3)Gal(b1-4)GlcNAc(b1-3)Gal(b1-4)GlcNAc(b1-3)Gal(b1-4)GlcNAc(b1-2)Man(a1-6)]Man(b1-4)GlcNAc(b1-4)GlcNAc
# Summary of the method: as §1
# [17] = molecular target: Gal(b1-4)GlcNAc(b1-6)Gal(b1-4)GlcNAc
# Summary of the method: as §1
# Gal6S(b1-3)GlcNAc = molecular target: Gal6S(b1-3)GlcNAc
# Summary of the method: as §1
# GalNAc(b1-4)GlcNAc = molecular target: GalNAc(b1-4)GlcNAc
# Summary of the method: as §1
# [18] = molecular target: GalNAc(b1-4)GlcNAc(b1-2)Man
# Summary of the method: as §1
# [19] = molecular target: GalNAc(b1-4)GlcNAc(b1-3)GalNAc(b1-4)GlcNAc
# Summary of the method: as §1
# GalNAc4S6S(b1-4)GlcNAc = molecular target: GalNAc4S6S(b1-4)GlcNAc
# Summary of the method: as §1
# [20] = molecular target: Glc(a1-4)Glc(a1-4)Glc(a1-4)Glc
# Summary of the method: as §1
# [21] = molecular target: Glc(a1-6)Glc(a1-6)Glc(a1-6)Glc
# Summary of the method: as §1
# Glc(b1-6)Glc = molecular target: Glc(b1-6)Glc
# Summary of the method: as §1
# [22] = molecular target: GlcNAc(a1-4)Gal(b1-4)GalNAc
# Summary of the method: as §1
# [23] = molecular target: GlcNAc(a1-4)Gal(b1-4)GlcNAc
# Summary of the method: as §1
# [24] = molecular target: GlcNAc(a1-4)Gal(b1-4)GlcNAc(b1-3)Gal(b1-4)GlcNAc
# Summary of the method: as §1
# [25] = molecular target: GlcNAc(b1-2)[GlcNAc(b1-4)]Man(a1-3)[GlcNAc(b1-4)][GlcNAc(b1-2)[GlcNAc(b1-6)]Man(a1-6)]Man(b1-4)GlcNAc(b1-4)[Fuc(a1-6)]GlcNAc
# Summary of the method: as §1
# GlcNAc(b1-3)Fuc = molecular target: GlcNAc(b1-3)Fuc
# Summary of the method: as §1
# GlcNAc(b1-3)Gal(b1-4)Glc = molecular target: GlcNAc(b1-3)Gal(b1-4)Glc
# Summary of the method: as §1
# [26] = molecular target: GlcNAc(b1-3)Gal(b1-4)GlcNAc(b1-3)Gal(b1-4)GlcNAc(b1-2)Man(a1-3)[GlcNAc(b1-3)Gal(b1-4)GlcNAc(b1-3)Gal(b1-4)GlcNAc(b1-2)Man(a1-6)]Man(b1-4)GlcNAc(b1-4)GlcNAc
# Summary of the method: as §1
# [27] = molecular target: GlcNAc(b1-3)Gal(b1-4)GlcNAc(b1-3)Gal(b1-4)GlcNAc(b1-3)Gal(b1-4)GlcNAc(b1-3)Gal(b1-4)GlcNAc(b1-2)Man(a1-3)[GlcNAc(b1-3)Gal(b1-4)GlcNAc(b1-3)Gal(b1-4)GlcNAc(b1-3)Gal(b1-4)GlcNAc(b1-3)Gal(b1-4)GlcNAc(b1-2)Man(a1-6)]Man(b1-4)GlcNAc(b1-4)[Fuc(a1-6)]GlcNAc
# Summary of the method: as §1
# [28] = molecular target: GlcNAc(b1-3)Gal(b1-4)GlcNAc(b1-3)Gal(b1-4)GlcNAc(b1-3)Gal(b1-4)GlcNAc(b1-3)Gal(b1-4)GlcNAc(b1-2)[GlcNAc(b1-3)Gal(b1-4)GlcNAc(b1-3)Gal(b1-4)GlcNAc(b1-3)Gal(b1-4)GlcNAc(b1-3)Gal(b1-4)GlcNAc(b1-6)]Man(a1-6)[GlcNAc(b1-3)Gal(b1-4)GlcNAc(b1-3)Gal(b1-4)GlcNAc(b1-3)Gal(b1-4)GlcNAc(b1-3)Gal(b1-4)GlcNAc(b1-2)Man(a1-3)]Man(b1-4)GlcNAc(b1-4)[Fuc(a1-6)]GlcNAc
# Summary of the method: as §1
# [29] = molecular target: GlcNAc(b1-3)Gal(b1-4)GlcNAc(b1-3)[GlcNAc(b1-3)Gal(b1-4)GlcNAc(b1-3)]GalNAc
# Summary of the method: as §1
# Kdn(a2-3)Gal(b1-4)GlcNAc = molecular target: Kdn(a2-3)Gal(b1-4)GlcNAc
# Summary of the method: as §1
# [30] = molecular target: Man(a1-2)Man(a1-2)Man(a1-3)Man
# Summary of the method: as §1
# [31] = molecular target: Neu5Ac(a2-3)Gal(b1-3)GlcNAc(b1-3)Gal(b1-4)GlcNAc
# Summary of the method: as §1
# [32] = molecular target: Neu5Ac(a2-3)Gal(b1-3)GlcNAc(b1-3)GalNAc
# Summary of the method: as §1
# [33] = molecular target: Neu5Ac(a2-6)Gal(b1-4)GlcNAc(b1-2)Man
# Summary of the method: as §1
# [34] = molecular target: Neu5Ac(a2-6)Gal(b1-4)GlcNAc(b1-3)Gal(b1-4)GlcNAc
# Summary of the method: as §1
# [35] = molecular target: Neu5Ac(a2-8)Neu5Ac(a2-3)[Gal(b1-3)GalNAc(b1-4)]Gal(b1-4)Glc
# Summary of the method: as §1
# [36] = molecular target: Neu5Gc(b2-6)Gal(b1-4)GlcNAc
# Summary of the method: as §1
binder,measurement,setting,value
"Pa IMPa (Pseudomonas aeruginosa), Q9I5W4 (protein) MSLSTTAFPSLQGENMSRSPIPRHRALLAGFCLAGALSAQAATQEEILDAALVSGDSSQLTDSHLVALRLQQQVERIRQTRTQLLDGLYQNLSQAYDPGAASMWVLPANPDNTLPFLIGDKGRVLASLSLEAGGRGLAYGTNVLTQLSGTNAAHAPLLKRAVQWLVNGDPGAATAKDFKVSVVGVDKTAALNGLKSAGLQPADAACNALTDASCASTSKLLVLGNGASAASLSATVRARLQAGLPILFVHTNGWNQSSTGQQILAGLGLQEGPYGGNYWDKDRVPSSRTRTRSVELGGAYGQDPALVQQIVDGSWRTDYDWSKCTSYVGRTTCDDVPGLSDFSKRVDVLKGALDAYNQKAQNLFALPGTTSLRLWLLWADAVRQNIRYPMDKAADTARFQETFVADAIVGYVREAGAAQKELGSYAGQRQQSMPVSGSEETLTLTLPSAQGFTAIGRMAAPGKRLSIRIEDAGQASLAVGLNTQRIGSTRLWNTRQYDRPRFLKSPDIKLQANQSVALVSPYGGLLQLVYSGATPGQTVTVKVTGAASQPFLDIQPGEDSSQAIADFIQALDADKADWLEIRSGSVEVHAKVEKVRGSIDKDYGGDVQRFIRELNEVFIDDAYTLAGFAIPNQAKTPAIQQECAARGWDCDSETLHKLPGTQHINVDQYAQCGGGCSGNPYDQTWGLNPRGWGESHELGHNLQVNRLKVYGGRSGEISNQIFPLHKDWRVLREFGQNLDDTRVNYRNAYNLIVAGRAEADPLAGVYKRLWEDPGTYALNGERMAFYTQWVHYWADLKNDPLQGWDIWTLLYLHQRQVDKSDWDANKAALGYGTYAQRPGNSGDASSTDGNDNLLLGLSWLTQRDQRPTFALWGIRTSAAAQAQVAAYGFAEQPAFFYANNRTNEYSTVKLLDMSQGSPAWPFP",glycan array binding signal (z-score),Fuc(a1-2)Gal(b1-3)GlcNAc,-0.318
same,glycan array binding signal (z-score),[1],-0.327
same,glycan array binding signal (z-score),[2],-0.558
same,glycan array binding signal (z-score),[3],0.048
same,glycan array binding signal (z-score),[4],2.91
same,glycan array binding signal (z-score),[5],-0.411
same,glycan array binding signal (z-score),[6],-0.132
same,glycan array binding signal (z-score),[7],-0.077
same,glycan array binding signal (z-score),[8],-0.278
same,glycan array binding signal (z-score),Gal(a1-3)Gal,0.105
same,glycan array binding signal (z-score),[9],-0.472
same,glycan array binding signal (z-score),Gal(b1-2)Gal,0.524
same,glycan array binding signal (z-score),[10],1.27
same,glycan array binding signal (z-score),[11],-0.438
same,glycan array binding signal (z-score),[12],0.215
same,glycan array binding signal (z-score),[13],0.004
same,glycan array binding signal (z-score),[14],-0.448
same,glycan array binding signal (z-score),[15],-0.198
same,glycan array binding signal (z-score),[16],10.7
same,glycan array binding signal (z-score),[17],-0.112
same,glycan array binding signal (z-score),Gal6S(b1-3)GlcNAc,1.34
same,glycan array binding signal (z-score),GalNAc(b1-4)GlcNAc,-0.367
same,glycan array binding signal (z-score),[18],0.357
same,glycan array binding signal (z-score),[19],-0.197
same,glycan array binding signal (z-score),GalNAc4S6S(b1-4)GlcNAc,1.48
same,glycan array binding signal (z-score),[20],0.634
same,glycan array binding signal (z-score),[21],0.853
same,glycan array binding signal (z-score),Glc(b1-6)Glc,-0.442
same,glycan array binding signal (z-score),[22],0.088
same,glycan array binding signal (z-score),[23],3.49
same,glycan array binding signal (z-score),[24],-0.321
same,glycan array binding signal (z-score),[25],1.41
same,glycan array binding signal (z-score),GlcNAc(b1-3)Fuc,1.37
same,glycan array binding signal (z-score),GlcNAc(b1-3)Gal(b1-4)Glc,-0.08
same,glycan array binding signal (z-score),[26],-0.305
same,glycan array binding signal (z-score),[27],7.78
same,glycan array binding signal (z-score),[28],0.125
same,glycan array binding signal (z-score),[29],17.5
same,glycan array binding signal (z-score),Kdn(a2-3)Gal(b1-4)GlcNAc,-0.467
same,glycan array binding signal (z-score),[30],-0.474
same,glycan array binding signal (z-score),[31],0.474
same,glycan array binding signal (z-score),[32],0.273
same,glycan array binding signal (z-score),[33],-0.409
same,glycan array binding signal (z-score),[34],-0.371
same,glycan array binding signal (z-score),[35],-0.007
same,glycan array binding signal (z-score),[36],-0.305
